ChEMBL document CHEMBL2218924, “A broad activity screen in support of a chemogenomic map for kinase signalling research and drug discovery” (Biochem J, 2013)

What was measured:
[1] = target: Tyrosine-protein kinase SYK (Homo sapiens) (UniProt P43405); conditions: at 10 µM
[2] = target: T1, Mitogen-activated protein kinase kinase kinase 7 (Homo sapiens) (UniProt O43318); conditions: at 1 µM
T1 sequence (whole entry): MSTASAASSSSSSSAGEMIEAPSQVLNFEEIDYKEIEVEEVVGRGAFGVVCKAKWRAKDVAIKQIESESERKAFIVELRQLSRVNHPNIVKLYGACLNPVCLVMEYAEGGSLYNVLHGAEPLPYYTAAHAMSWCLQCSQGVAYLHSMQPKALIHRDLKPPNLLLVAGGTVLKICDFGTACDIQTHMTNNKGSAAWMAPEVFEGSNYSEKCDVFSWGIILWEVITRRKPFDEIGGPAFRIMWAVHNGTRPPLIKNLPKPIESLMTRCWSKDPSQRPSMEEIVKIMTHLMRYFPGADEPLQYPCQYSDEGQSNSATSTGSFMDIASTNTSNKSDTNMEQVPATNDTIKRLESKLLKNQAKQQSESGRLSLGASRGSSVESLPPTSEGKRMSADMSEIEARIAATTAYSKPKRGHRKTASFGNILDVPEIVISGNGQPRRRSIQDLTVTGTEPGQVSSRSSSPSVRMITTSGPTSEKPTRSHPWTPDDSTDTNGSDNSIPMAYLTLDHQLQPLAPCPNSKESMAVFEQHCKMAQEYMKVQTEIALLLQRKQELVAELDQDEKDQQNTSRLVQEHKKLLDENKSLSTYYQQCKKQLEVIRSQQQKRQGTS

[3] = target: T1, Mitogen-activated protein kinase kinase kinase 7 (Homo sapiens); conditions: at 10 µM
[4] = target: T2, Serine/threonine-protein kinase TAO1 (Homo sapiens) (UniProt Q7L7X3); conditions: at 1 µM
T2 sequence (whole entry): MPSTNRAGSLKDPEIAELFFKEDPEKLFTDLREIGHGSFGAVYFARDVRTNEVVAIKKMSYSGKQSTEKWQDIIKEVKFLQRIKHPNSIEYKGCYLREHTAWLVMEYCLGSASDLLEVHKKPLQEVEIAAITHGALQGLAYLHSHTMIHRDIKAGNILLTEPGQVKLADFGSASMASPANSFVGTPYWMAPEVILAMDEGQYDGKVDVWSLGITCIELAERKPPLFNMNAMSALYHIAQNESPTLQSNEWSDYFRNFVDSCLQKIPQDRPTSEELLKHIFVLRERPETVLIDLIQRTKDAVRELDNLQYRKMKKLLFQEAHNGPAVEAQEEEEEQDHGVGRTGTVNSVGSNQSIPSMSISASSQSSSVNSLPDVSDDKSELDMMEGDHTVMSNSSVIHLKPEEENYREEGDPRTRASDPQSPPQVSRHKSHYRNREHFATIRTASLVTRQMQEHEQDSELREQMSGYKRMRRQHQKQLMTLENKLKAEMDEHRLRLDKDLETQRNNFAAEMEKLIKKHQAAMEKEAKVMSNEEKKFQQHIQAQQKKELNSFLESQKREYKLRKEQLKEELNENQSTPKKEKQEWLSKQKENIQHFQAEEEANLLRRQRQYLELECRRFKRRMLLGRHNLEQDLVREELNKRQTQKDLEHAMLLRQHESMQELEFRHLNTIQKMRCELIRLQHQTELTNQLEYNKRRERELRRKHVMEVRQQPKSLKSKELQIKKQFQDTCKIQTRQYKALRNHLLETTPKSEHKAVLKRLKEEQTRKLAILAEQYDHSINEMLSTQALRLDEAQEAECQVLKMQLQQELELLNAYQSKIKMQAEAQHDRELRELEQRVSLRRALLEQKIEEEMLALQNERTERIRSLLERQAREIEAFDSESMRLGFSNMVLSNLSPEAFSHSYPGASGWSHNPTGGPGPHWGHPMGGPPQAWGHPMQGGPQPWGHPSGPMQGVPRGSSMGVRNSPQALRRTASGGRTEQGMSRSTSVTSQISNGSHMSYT

[5] = target: T2, Serine/threonine-protein kinase TAO1 (Homo sapiens); conditions: at 10 µM
[6] = target: T3, Serine/threonine-protein kinase TAO2 (Homo sapiens) (UniProt Q9UL54); conditions: at 1 µM
T3 sequence (whole entry): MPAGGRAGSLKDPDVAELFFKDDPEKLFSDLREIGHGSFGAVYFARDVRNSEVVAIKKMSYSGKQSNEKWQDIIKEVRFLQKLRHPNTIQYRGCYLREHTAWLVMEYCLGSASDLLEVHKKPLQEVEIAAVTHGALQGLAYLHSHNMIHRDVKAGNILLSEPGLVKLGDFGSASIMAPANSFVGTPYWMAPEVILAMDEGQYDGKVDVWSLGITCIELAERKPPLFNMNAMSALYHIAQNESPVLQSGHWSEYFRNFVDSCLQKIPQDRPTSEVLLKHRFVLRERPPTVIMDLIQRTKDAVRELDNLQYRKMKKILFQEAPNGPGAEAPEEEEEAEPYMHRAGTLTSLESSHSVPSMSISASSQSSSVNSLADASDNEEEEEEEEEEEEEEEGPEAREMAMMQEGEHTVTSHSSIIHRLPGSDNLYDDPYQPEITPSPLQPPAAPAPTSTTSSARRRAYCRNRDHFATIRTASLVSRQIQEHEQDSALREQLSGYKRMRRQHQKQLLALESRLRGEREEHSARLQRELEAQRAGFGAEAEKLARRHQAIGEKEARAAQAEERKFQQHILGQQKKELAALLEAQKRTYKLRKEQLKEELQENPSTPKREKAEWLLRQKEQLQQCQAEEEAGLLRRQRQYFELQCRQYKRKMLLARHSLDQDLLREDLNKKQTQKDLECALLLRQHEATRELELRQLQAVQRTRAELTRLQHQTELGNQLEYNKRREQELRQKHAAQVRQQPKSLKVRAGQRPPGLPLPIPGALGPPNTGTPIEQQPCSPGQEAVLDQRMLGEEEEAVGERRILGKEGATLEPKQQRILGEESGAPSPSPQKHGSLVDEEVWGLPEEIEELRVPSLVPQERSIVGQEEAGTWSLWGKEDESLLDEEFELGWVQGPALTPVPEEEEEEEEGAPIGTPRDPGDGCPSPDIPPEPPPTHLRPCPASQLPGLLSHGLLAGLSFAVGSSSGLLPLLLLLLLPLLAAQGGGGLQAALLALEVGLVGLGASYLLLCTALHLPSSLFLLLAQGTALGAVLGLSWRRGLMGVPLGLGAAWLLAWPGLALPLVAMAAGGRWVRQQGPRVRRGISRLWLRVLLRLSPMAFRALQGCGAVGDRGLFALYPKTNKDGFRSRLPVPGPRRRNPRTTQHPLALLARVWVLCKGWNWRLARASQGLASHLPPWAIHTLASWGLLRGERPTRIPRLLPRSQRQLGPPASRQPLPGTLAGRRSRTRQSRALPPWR

[7] = target: T3, Serine/threonine-protein kinase TAO2 (Homo sapiens); conditions: at 10 µM
[8] = target: T4, Serine/threonine-protein kinase TAO3 (Homo sapiens) (UniProt Q9H2K8); conditions: at 1 µM
T4 sequence (whole entry): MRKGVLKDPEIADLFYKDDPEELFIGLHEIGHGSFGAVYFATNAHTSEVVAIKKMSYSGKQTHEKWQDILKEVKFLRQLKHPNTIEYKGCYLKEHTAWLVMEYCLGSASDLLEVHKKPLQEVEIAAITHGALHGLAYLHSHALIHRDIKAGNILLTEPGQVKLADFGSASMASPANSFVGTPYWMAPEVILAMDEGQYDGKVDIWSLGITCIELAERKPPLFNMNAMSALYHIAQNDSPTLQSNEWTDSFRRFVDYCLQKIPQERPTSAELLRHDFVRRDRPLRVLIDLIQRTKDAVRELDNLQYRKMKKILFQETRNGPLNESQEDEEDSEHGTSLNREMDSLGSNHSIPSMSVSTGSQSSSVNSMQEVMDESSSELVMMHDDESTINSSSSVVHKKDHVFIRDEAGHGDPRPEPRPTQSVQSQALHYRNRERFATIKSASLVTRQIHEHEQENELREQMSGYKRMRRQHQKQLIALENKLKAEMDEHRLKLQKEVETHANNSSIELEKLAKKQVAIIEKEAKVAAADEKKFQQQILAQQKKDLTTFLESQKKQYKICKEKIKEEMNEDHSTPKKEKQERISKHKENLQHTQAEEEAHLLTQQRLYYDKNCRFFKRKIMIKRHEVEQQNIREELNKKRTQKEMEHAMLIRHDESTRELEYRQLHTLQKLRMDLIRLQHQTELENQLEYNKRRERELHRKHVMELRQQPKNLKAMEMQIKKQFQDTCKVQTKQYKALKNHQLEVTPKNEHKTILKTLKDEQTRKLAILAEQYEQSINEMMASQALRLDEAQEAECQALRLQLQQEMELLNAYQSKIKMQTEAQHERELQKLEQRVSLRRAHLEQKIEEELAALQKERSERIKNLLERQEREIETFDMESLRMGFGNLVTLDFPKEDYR

[9] = target: T4, Serine/threonine-protein kinase TAO3 (Homo sapiens); conditions: at 10 µM

## COc1ccc(C(=O)Nc2sc3c(c2C(N)=O)CCCC3)cc1OC
[1]
  residual activity: 89%
[2]
  residual activity: 86%
[3]
  residual activity: 86%
[4]
  residual activity: 97%
[5]
  residual activity: 86%
[6]
  residual activity: 92%
[7]
  residual activity: 83%
[8]
  residual activity: 91%
[9]
  residual activity: 93%
